Our source for the growth values is PubChem BioAssay (NCI).

Among the test systems are NCI-H23 lung; NCI-H226 lung; NCI-H322M lung; HOP-62 NSCLC; NCI-H460 lung; HOP-92 NSCLC; NCI-H522 lung; A549/ATCC NSCLC; 786-0 renal; COLO 205 colon; DU-145 prostate; MALME-3M melanoma; MDA-MB-231 breast; RXF 393 renal; SF-268 CNS; SF-295 CNS; SF-539 CNS; UACC-257 melanoma; M14 melanoma.
Holding throughout (test): NCI-60 one-dose screen, 48 h (100 = growth as untreated, 0 = no growth, -100 = all killed)
Holding throughout (details): 10 µM unless noted

The panel holds about 83,000 compounds, 20% with a hit somewhere; the sample as a whole holds those more often.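 Note: values are percent growth. 100 is the growth of untreated cells, values between 100 and 0 indicate rising inhibition; between -100 and 0 indicates cell death.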 A number with no mark means an inactive call. The source made the active and inactive calls. The calls were made as follows: active = growth percent below 10; inactive = the rest.

As for `N#Cc1c(-c2cccc([N+](=O)[O-])c2)nc(SCC(=O)c2ccc(Cl)cc2)[nH]c1=O`, the growth with NCI-H23 lung is 98.5%; in the test with NCI-H226 lung, 97.6%; in the test with NCI-H322M lung, 96.8%; in the test on HOP-62 NSCLC it was 87.4%; in the test on NCI-H460 lung, 108%; with HOP-92 NSCLC, 94.3%. Also, the growth was 88.8% in the test with NCI-H522 lung; 101% in the test with A549/ATCC NSCLC; 96.7% with 786-0 renal; 103% with COLO 205 colon; 105% with DU-145 prostate; 99.9% with MALME-3M melanoma. The growth with MDA-MB-231 breast is 99.3%; in the test with RXF 393 renal, 102%; with SF-268 CNS, 97.7%; in the test with SF-295 CNS it was 104%; in the test on SF-539 CNS, 100%; with UACC-257 melanoma, 105%. For the same molecule, the growth in the test on M14 melanoma is 100%.

With `O=C(CSc1nc2ccccc2[nH]1)NCc1ccccc1`, the growth in the test with NCI-H23 lung was 100%; in the test with NCI-H226 lung, 95.9%; with NCI-H322M lung it was 97.4%; in the test with HOP-62 NSCLC, 88.5%; in the test on NCI-H460 lung, 103%; in the test on HOP-92 NSCLC it was 105%. In addition, the growth is 98.3% in the test with NCI-H522 lung; 100% in the test on A549/ATCC NSCLC; 102% in the test with 786-0 renal; 111% in the test on COLO 205 colon; 110% in the test on DU-145 prostate; 109% with MALME-3M melanoma. In addition, the growth is 103% in the test with MDA-MB-231 breast; 101% in the test with RXF 393 renal; 98% in the test on SF-268 CNS; 102% in the test with SF-295 CNS; 95.6% in the test on SF-539 CNS; 100% in the test with UACC-257 melanoma. For the same molecule, the growth in the test with M14 melanoma is 107%.

As for `COc1cc(/C=C\c2cc(/C=C\c3ccc(O)c(OC)c3)n(C(=O)COc3ccccc3)n2)ccc1O`, the growth is 1.6% (active) with NCI-H23 lung; 9.96% (active) in the test on NCI-H226 lung; 30.8% in the test with NCI-H322M lung; 8.39% (active) in the test on HOP-62 NSCLC; 7.6% (active) with NCI-H460 lung; 14.4% in the test with HOP-92 NSCLC. The growth is -39.3% (active) in the test with NCI-H522 lung; 8.68% (active) with A549/ATCC NSCLC; 1.27% (active) with 786-0 renal; 79.3% in the test on COLO 205 colon; 9.09% (active) in the test on DU-145 prostate; 7.21% (active) in the test on MALME-3M melanoma. For the same molecule, the growth in the test on MDA-MB-231 breast is 11.3%; with RXF 393 renal, -44.5% (active); in the test on SF-268 CNS, 12%; in the test on SF-295 CNS, 15.5%; with SF-539 CNS it was -10.3% (active); in the test on UACC-257 melanoma it was 30.5%. Besides, in the test with M14 melanoma, the growth was 6.75% (active).

As to `COc1cc(-c2cc(-c3ccc(N(C)C)cc3)nc(N3CCOCC3)c2C#N)cc(OC)c1OC`, the growth in the test with NCI-H23 lung is 60%; in the test on NCI-H226 lung it was 19.9%; in the test on NCI-H322M lung it was 35.8%; with HOP-62 NSCLC, -36.8% (active); with NCI-H460 lung, 15.2%; with HOP-92 NSCLC it was 4.13% (active). Moreover, the growth in the test with NCI-H522 lung is 0.156% (active); in the test with A549/ATCC NSCLC, 26.9%; in the test with 786-0 renal, -38.5% (active); in the test with COLO 205 colon, 19.9%; in the test on DU-145 prostate, 52.4%; with MALME-3M melanoma, 31.1%. Further, the growth with MDA-MB-231 breast is 25.2%; with RXF 393 renal it was -43.2% (active); in the test on SF-268 CNS, 36%; with SF-295 CNS, -20.9% (active); with SF-539 CNS, 47.3%; in the test on UACC-257 melanoma, 24.3%. Besides, the growth in the test with M14 melanoma was -61.5% (active).

As to `CC(=O)[C@H]1CCC/C=C/[C@@H]2C[C@H](O)C[C@H]2[C@H](O)/C=C/C(=O)O1`, the growth in the test on NCI-H23 lung was -5.21% (active); with NCI-H226 lung, -57.6% (active); in the test on NCI-H322M lung, 29%; with HOP-62 NSCLC, 25.4%; with NCI-H460 lung, 6.67% (active); in the test on HOP-92 NSCLC, 22.9%. The growth is -41.2% (active) in the test on NCI-H522 lung; 20.5% in the test on A549/ATCC NSCLC; -48.3% (active) with 786-0 renal; -94.8% (active) in the test on COLO 205 colon; 25.4% in the test on DU-145 prostate; -11.5% (active) in the test with MALME-3M melanoma. The growth with MDA-MB-231 breast is -34.3% (active); with RXF 393 renal it was -32.8% (active); with SF-268 CNS, 12.3%; in the test with SF-295 CNS it was 3% (active); with SF-539 CNS it was 18.5%; in the test on UACC-257 melanoma, 24.1%. In addition, the growth in the test with M14 melanoma is 5.74% (active).

As to `CCNc1nc2ccc(Nc3ccnc4cc(Cl)ccc34)cc2[nH]1`, the growth in the test on NCI-H23 lung is 89.6%; in the test on NCI-H226 lung, 94.8%; in the test with NCI-H322M lung it was 97.5%; in the test on HOP-62 NSCLC, 94.7%; with NCI-H460 lung, 85.9%; with HOP-92 NSCLC it was 61%. The growth is 98.3% with NCI-H522 lung; 90.8% in the test on A549/ATCC NSCLC; 72.2% with 786-0 renal; 61.2% in the test with COLO 205 colon; 97% in the test with DU-145 prostate; 119% in the test on MALME-3M melanoma. Also, the growth in the test with MDA-MB-231 breast is 84.7%; in the test with RXF 393 renal it was 68.5%; in the test with SF-268 CNS it was 88.4%; in the test on SF-295 CNS, 87.3%; in the test on SF-539 CNS, 85.6%; in the test on UACC-257 melanoma, 97.9%. The growth with M14 melanoma is 91.9%.

For the molecule `C/C=C(\C)C(=O)NC1=CC[C@@]2(C)C(=CCC3C2CC[C@@]2(C)C3CC[C@@H]2C(C)N(C)C)C1=O` (stereo partly drawn), the growth is 39.2% with NCI-H23 lung; 89.6% with NCI-H226 lung; 36.9% with NCI-H322M lung; 46.4% with HOP-62 NSCLC; 17.4% in the test on NCI-H460 lung; 40.6% in the test with HOP-92 NSCLC. Also, the growth in the test with NCI-H522 lung was 77.9%; in the test on A549/ATCC NSCLC, 60.8%; in the test on 786-0 renal, 44.2%; in the test with COLO 205 colon, -8.4% (active); in the test on DU-145 prostate it was 64.6%; with MALME-3M melanoma, -42.9% (active). The growth in the test on MDA-MB-231 breast was 34.8%; with RXF 393 renal, 10.7%; with SF-268 CNS, 10.4%; with SF-295 CNS, 31.7%; in the test with SF-539 CNS, -49% (active); in the test with UACC-257 melanoma it was 2.46% (active). Moreover, the growth with M14 melanoma was -32.1% (active).
